CSC inhib: cancer stem cell inhibition; cancer stem cell-like cells viability, luminescence; inhibition, % at 7.5 µM; hit rate 1.1% among 300,000; AID 2717; in the data active = inhibition above about 75%; tested in HMLE shEcad cells
Beta apoptosis: beta cell apoptosis inhibition. hit rate 0.8% among 300,000. INS-1E cytokine-induced death, ATP luminescence, 48 h; percent of positive-control rescue, neutral wells zero. protection from apoptosis, % (concentration not given with the values);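 active = Every replicate reaches about 75%, or at least half do and their mean reaches it too, limit read from the data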;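 also: 0% = cytokine-treated negative control wells and 100% = positive control rescue; higher means more ATP so stronger rescue from cytokine killing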
SKKanGAS inh: inhibitors of SKKanGAS S. pyogenes growth in kanamycin (SK-promoter or general growth effect); BacTiter-Glo, 6 h; inhibition, % at 7.5 µM; hit rate 1.3% among 300,000;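 active = mean replicate score, as percent of positive control median, at least 50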;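 also: strain carries kanamycin resistance gene driven by streptokinase promoter and grows in 40 µg/ml kanamycin; loss of luminescence reflects streptokinase promoter inhibition or plain growth inhibition; 0% = median of DMSO wells and 100% = positive control at its reference dose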
GRIN3A LBD mod: modulators (binders) of human NR3A ligand-binding domain; AID 1259313; NR3A LBD differential scanning fluorimetry, Tm shift; 0% = protein alone, 100% = glycine-bound protein; Tm shift relative to glycine control, % at 25 µM; hit rate 2.5% among 340,000;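 active = melting temperature shift of at least 10% of the positive control shift, at one fixed dose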
Mdm2-MdmX inh: disrupts the human Mdm2-MdmX interaction; O15151+Q00987; SaOS-2 split-luciferase Mdm2/MdmX complementation, luminescence; inhibition, % at 8 µM; hit rate 3% among 330,000; AID 485346;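 active = inhibition of at least 50% at 8 µM in the primary screen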
Target sequence (O15151 whole entry, looked up): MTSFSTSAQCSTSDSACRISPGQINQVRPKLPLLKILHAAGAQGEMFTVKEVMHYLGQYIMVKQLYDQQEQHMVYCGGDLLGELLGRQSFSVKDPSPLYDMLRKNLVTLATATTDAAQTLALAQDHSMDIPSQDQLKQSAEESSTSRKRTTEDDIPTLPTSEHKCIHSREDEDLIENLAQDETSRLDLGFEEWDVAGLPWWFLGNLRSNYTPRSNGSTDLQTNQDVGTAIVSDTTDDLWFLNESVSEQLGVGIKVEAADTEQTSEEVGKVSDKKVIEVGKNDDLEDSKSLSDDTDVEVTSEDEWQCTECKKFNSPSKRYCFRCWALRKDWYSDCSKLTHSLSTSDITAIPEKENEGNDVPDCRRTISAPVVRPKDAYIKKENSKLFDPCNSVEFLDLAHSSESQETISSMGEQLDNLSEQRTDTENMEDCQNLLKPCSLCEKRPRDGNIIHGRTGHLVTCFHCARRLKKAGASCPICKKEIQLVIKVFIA
Target sequence (Q00987 whole entry, looked up): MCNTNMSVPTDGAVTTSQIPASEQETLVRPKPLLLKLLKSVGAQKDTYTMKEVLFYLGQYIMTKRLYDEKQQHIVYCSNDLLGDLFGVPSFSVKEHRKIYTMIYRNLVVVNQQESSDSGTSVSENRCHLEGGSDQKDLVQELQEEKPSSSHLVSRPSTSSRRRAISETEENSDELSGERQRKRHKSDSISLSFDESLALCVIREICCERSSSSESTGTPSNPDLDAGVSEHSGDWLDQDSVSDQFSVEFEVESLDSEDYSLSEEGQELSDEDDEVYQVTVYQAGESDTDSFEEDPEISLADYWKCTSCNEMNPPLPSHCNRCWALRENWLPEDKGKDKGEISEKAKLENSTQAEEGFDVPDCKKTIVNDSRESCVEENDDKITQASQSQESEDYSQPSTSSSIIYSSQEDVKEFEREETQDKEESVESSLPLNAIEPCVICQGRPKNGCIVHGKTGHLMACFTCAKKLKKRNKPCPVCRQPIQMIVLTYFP
MPTP block: inhibitors of mitochondrial permeability transition pore; isolated mouse mitochondria, Ca2+ swelling absorbance, 30 min; hit rate 1.4% among 360,000; inhibition, % at 10 µM;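 active = inhibition of 50% or more, scaled per plate between neutral and stimulator controls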;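 also: 0% = DMSO wells given calcium and 100% = 1 mM EGTA wells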
An asterisk follows results filed as active; / = not tested or not shown. This is a sample that favours compounds with a hit; in the whole collection about 6.9% have one here.

SMILES	CSC inhib	Beta apoptosis	SKKanGAS inh	GRIN3A LBD mod	Mdm2-MdmX inh	MPTP block
O=C1[C@H]2[C@@H](c3ccc(F)cc3)N3C(=O)N(c4cccc(F)c4)C(=O)[C@@]3(Cc3ccc(Cl)cc3)[C@H]2C(=O)N1C1CCCCC1	5	22	5	10	3	0
COC(=O)c1cccc(C#CC(NP(=O)(c2ccccc2)c2ccccc2)c2ccccc2)c1 (stereo not drawn)	34	11	22	0	30	-2
O=c1c2cc(Br)ccc2[nH]c(=S)n1Cc1ccccc1	/	/	17	11*	30	0
CCc1nnc(NC(=O)c2ccc(Cl)c(S(=O)(=O)N3CCc4ccccc43)c2)s1	18	-4	38	-8	-7	6
O=C(CSc1ncn(-c2ccccc2)n1)Nc1nc2ccccc2s1	-2	-7	-3	22*	5	0
O=C(O)C(c1ccccc1)N1C(=O)/C(=C\c2ccc(-c3ccc(Br)cc3)o2)SC1=S (stereo not drawn)	/	/	109*	5	9	6
Cc1cc(C)c2nc(-c3ccccn3)cc(C(=O)NCCc3ccc(S(N)(=O)=O)cc3)c2c1	25	10	11	-6	44	1
CC(=O)Nc1ccc(C(=O)N/N=C/c2ccc(F)cc2)cc1	19	-4	-1	-28	-9	-3
O=C(Nc1ccccc1)c1cccc(S(=O)(=O)Nc2ccccn2)c1	0	-7	-5	16*	15	0
Cc1cc(C)c(/C=C(\C#N)S(=O)(=O)c2ccccc2)[nH]1	7	-4	-2	1	20	2
COc1cccc(-n2c(C)cc(/C=C3/C(=N)N4C(=NC3=O)SN=C4S(C)(=O)=O)c2C)c1	10	1	69*	-2	-19	12
O=C(CSc1ncn(-c2ccccc2)n1)Nc1nc(-c2ccccc2)cs1	-4	1	4	6	10	4
COc1ccccc1/C=C/C(=O)Nc1cccc(C(C)=O)c1	6	4	-15	21*	-11	2
O=C(NC(=S)N(Cc1ccccc1)Cc1ccccc1)c1ccccc1F	35	15	94*	-7	8	1
Cc1cc(NC(=O)/C=C/c2cccc(F)c2)n(-c2nc3ccccc3[nH]2)n1	19	8	-15	5	28	2
O=C(CCCC(=O)Nc1ccc(Br)cc1)N/N=C/c1ccccc1	3	-3	36	10*	16	-1
Cn1cccc1-c1nc2ccccc2n1Cc1ccccc1	88*	-4	-5	-6	-9	-1
Cc1ccccc1CN(C)C(=O)CNC(=O)c1ccc2ccccc2c1	-7	-2	-4	-1	5	6
CCCOc1c(Cl)cc(C(=O)Nc2ccc3c(c2)OCO3)cc1OCC	79*	15	8	1	39	4
N/N=C/C(=N\Nc1ccc(Cl)cc1)C(=O)c1ccncc1	76*	-2	17	-1	-19	2
COc1ccc(-n2c(-c3ccccc3)nnc2-c2ccc(Cl)cc2)cc1	/	6	0	-4	26	-2
Nc1ccc(S(=O)(=O)c2cc(O)c3ccccc3c2O)cc1	/	/	/	3	/	4
Cc1ccc(NS(=O)(=O)c2cc(C(=O)NCCSc3ccc(C)cc3)ccc2C)cc1	36	6	28	13*	24	35
COc1ccc(O)c(/C=N/NC(=S)Nc2cccnc2)c1	50	76*	0	-3	16	2
COC(=O)c1cc(NC(=O)c2cc(-c3ccccc3Cl)oc2C(F)(F)F)ccc1N1CCOCC1	89*	11	13	4	36	24
SMILES	CSC inhib	Beta apoptosis	SKKanGAS inh	GRIN3A LBD mod	Mdm2-MdmX inh	MPTP block
Cc1nc2sccn2c(=O)c1CCN1CCC(=C(c2ccc(F)cc2)c2ccc(F)cc2)CC1	79*	-2	-1	-6	37	-2
CCN(C(=O)COC(=O)/C=C/c1cccc([N+](=O)[O-])c1)c1c(N)n(Cc2ccccc2)c(=O)[nH]c1=O	8	2	/	-1	9	-1
COc1cc(/C=N\NC(=O)c2sc(N)nc2C)cc(OC)c1OC	2	8	21	17*	-19	-1
CC1CN(C(=O)CCS(=O)(=O)c2ccccc2)CC(C)O1 (stereo not drawn)	2	-5	-2	-1	-6	-2
CN(Cc1ccccc1F)C(=O)CN1c2cccc3cccc(c23)S1(=O)=O	-5	/	-2	1	3	-1
CC(OC(=O)CCc1nc2ccccc2c(=O)[nH]1)C(=O)NC1CCCC1 (stereo not drawn)	-3	1	-13	-3	2	-2
CCn1nnc2cc(C(=O)NCCc3ccccc3F)ccc21	1	-1	-1	1	-8	0
Cc1ccc(-n2nc3ccc(NC(=O)c4cccc([N+](=O)[O-])c4C)cc3n2)cc1	0	1	3	17*	16	31
O=C(NCc1ccccc1)c1ccc(Cl)cc1	-9	-1	-5	-2	5	/
O=[N+]([O-])c1ccc(S(=O)(=O)NN=Cc2ccc(Cl)c(Cl)c2)cc1	/	/	/	12*	/	46
CC(=O)OCCN(C)c1cc(SC(C)C)c2nonc2c1[N+](=O)[O-]	-16	-3	21	2	15	1
CCCC(C(=O)NCc1ccc(OC)cc1)N(Cc1ccco1)C(=O)c1snc(C(N)=O)c1N (stereo not drawn)	-4	-7	-7	14*	9	0
CCCC(=O)N1CCN(c2ccc(NC(=O)c3cccs3)cc2Cl)CC1	/	-1	2	-42	3	1
CCN(CC)c1ccc(C=C2C(=O)OC3(CCCCC3)OC2=O)cc1	-19	-5	6	18*	-2	1
CCOc1ccc(-c2nnc3ccc(SC(C)C)nn23)cc1	6	9	57*	2	29	1
O=C(CNC(=O)c1ccccc1Br)N/N=C/c1cc(Br)ccc1O	31	43	73*	-2	36	3
CC[n+]1c(C)sc2c3ccsc3ccc21	-6	-17	3	-5	-10	0
O=C(C[C@H]1C[C@H](C(=O)N2CCOCC2)[C@@]2(CCC3CCCC3)c3[nH]c4cc(-c5ccco5)ccc4c3CCN2C1=O)NCCC1=CCCCC1	/	/	/	-9	42	-2
Cc1cc(Oc2ccc(N)cn2)ccc1Cl	28	-3	4	14*	5	1
Cc1cc(C)n(-c2ccc(NC(=O)C3CCCCN3C(=O)c3cc(C)oc3C)cc2)n1 (stereo not drawn)	-4	-8	5	2	29	-2
COc1ccc(NC(=O)CNC(=O)c2nn(-c3ccc(OC)cc3OC)c(=O)c3ccccc23)c(OC)c1	-42	0	4	0	6	0
Cc1cc(NCCCn2ccnc2)n2nc(C)c(-c3ccc(Cl)cc3)c2n1	125*	48	8	-8	32	0
FC(F)(F)c1cc(-c2ccccc2)nc(N2CCCCCC2)n1	24	2	86*	11*	26	7
CCc1c(C)nc(N2CCN(c3ccccc3F)CC2)[nH]c1=O	-3	-5	1	-1	21	0

High-throughput results from PubChem.
